Source: the supplement of paper PMC10477191
± gives the standard deviation of the averaged measurements.

system: Drosophila ezoana antennal basiconic sensillum ab10; experiment: odor-evoked OSN spike response (post minus pre-stimulus); higher = stronger neuronal excitation; details: odor dilution: 10^-4
Protocol: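 Single sensillum recordings from antennal basiconic sensilla of D. ezoana. A 500 ms pulse of odorant (10^-4 in mineral oil or DMSO) was delivered; the response is the change in action potential frequency between the 1 s pre- and post-stimulus windows (spikes/s).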

SMILES	odor-evoked OSN spike response
CC(C)=O [acetone]	76.3 ± 21 spikes/s
